# Results taken from PubChem BioAssay (NCI).
# Compounds without any hit were thinned out: in the full panel of roughly 83,000, 20% have a hit.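 Step 1: grow cells in 96-well plates. Step 2: add test compound at a single concentration. Step 3: incubate 48 h. Step 4: record percent growth.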 The source made the active and inactive calls. Rule for the calls: active = growth percent below 10; inactive = the rest.
# Test system: NCI-H322M lung
# Test: NCI-60 one-dose screen, 48 h (100 = growth as untreated, 0 = no growth, -100 = all killed)
# Settings: 10 µM unless noted
row,SMILES,growth
1,CC1(C)CC[C@]2(C(=O)O)CC[C@]3(C)C(=CCC4[C@@]5(C)C[C@@H](O)[C@@H]6OC(c7ccccc7O)OC[C@@]6(C)C5CC[C@]43C)C2C1 (stereo partly drawn),40.5% (inactive)
2,CN(c1ccc(Br)cc1)S(=O)(=O)c1ccc(-c2cnc(C3CC3)o2)cc1,46.5% (inactive)
3,CN1CCN(c2nc(-c3csc(-c4ccncc4)n3)cc3ccccc23)CC1,82.1% (inactive)
4,O=C(O)c1ccc(-n2cc(CNc3ccc(F)cc3)c(-c3ccc(C(F)(F)F)cc3)n2)cc1,89.9% (inactive)
5,CSc1nccc(-c2c(-c3ccc(F)c(OCc4ccc(F)cc4)c3)nc3sccn23)n1,91.3% (inactive)
6,O=C(COc1ccc(C2SCC(=O)N2c2ccccc2)cc1)c1ccccc1 (stereo not drawn),103% (inactive)
7,O=C(O)CNS(=O)(=O)c1ccc(Oc2ccc(S(=O)(=O)NCC(=O)O)cc2)cc1,101% (inactive)
8,Cn1nc(Nc2ccccc2)c(C(=O)NN)c1N,97% (inactive)
9,COc1cc(/C=N/n2cnc3oc(-c4ccccc4)cc3c2=N)cc(CN2CCN(C)CC2)c1O,108% (inactive)
10,CC(C)SC1=NC(=C(C(=N1)NC2=ClC=CC=C2)C#N)C3=CC=CC=C3,28% (inactive)
11,NS(=O)(=O)c1ccc(Nc2nc(N/N=C/c3ccc(F)cc3)nc(Nc3ccccc3)n2)cc1,58.1% (inactive)
12,C#C[C@]1(O)CC[C@H]2[C@@H]3CC=C4c5sc(Nc6cccc(C)n6)nc5CC[C@]4(C)[C@H]3CC[C@@]21C,61.3% (inactive)
13,CNC(=O)c1cc(Oc2ccc3nc(NC(=O)c4cc(C)cc(C)c4)sc3c2)ccn1,103% (inactive)
14,C=C(C)[C@@H]1CC[C@]2(COS(C)(=O)=O)CC[C@]3(C)[C@H](CC[C@@H]4[C@@]5(C)CCCNC(C)(C)[C@@H]5CC[C@]43C)[C@@H]12,94.7% (inactive)
15,CC(C)=CCc1c2c(c(O)c3c1O[C@]14C(=C[C@@H]5C[C@H]1C(C)(C)O[C@@]4(C/C=C(/C)C(=O)O)C5=O)C3=O)CC(O)C(C)(C)O2 (stereo partly drawn),11.6% (inactive)
16,O=C(Cn1cc(CN2C(=O)c3ccc([N+](=O)[O-])cc3C2=O)nn1)Nc1ccccc1Br,98.2% (inactive)
17,COc1cc(-c2nc(SCc3ccc(C)cc3)[nH]c(=O)c2C#N)ccc1OCc1ccccc1,104% (inactive)
18,CC(C)N=C(N/C(N)=N/c1nc2ccccc2s1)NC(C)C,62.2% (inactive)
19,O=C(Nc1cc(Cl)cc(Cl)c1)Nc1ccc2oc(=O)ccc2c1,21.9% (inactive)

row,SMILES,growth
1,CS(=O)(=O)c1nccc(-c2c(-c3ccc(F)c(OCc4ccccc4)c3)nc3sccn23)n1,22.3% (inactive)
2,COc1ccc(C2C(C#N)=C(N)Oc3c2sc2ccc(C)cc32)cc1 (stereo not drawn),71.8% (inactive)
3,C#C[C@]1(O)CC[C@H]2[C@@H]3CC=C4c5sc(-c6ccccn6)nc5CC[C@]4(C)[C@H]3CC[C@@]21C,90.6% (inactive)
4,COc1ccc(OC)c([C@H]2c3[nH]c4ccccc4c3C[C@H]3C(=O)N(CCCCCCC(=O)NO)CC(=O)N23)c1,93.3% (inactive)
5,Cc1cnc2nc(NN)[nH]n12,100% (inactive)
6,COc1ccc(-c2nc3cc(Cl)c(Cl)cc3n2CC(=O)N=Nc2c(O)[nH]c3ccc(Br)cc23)cc1,41% (inactive)
7,O=C(NCCCCCCNC(=O)c1c2c(nc3ccccc13)-c1cccnc1SC2)c1c2c(nc3ccccc13)-c1cccnc1SC2,71.9% (inactive)
8,COc1ccc(-c2ccc3c4c(cccc24)C(=O)N(N2C(=O)c4cccc5cccc(c45)C2=O)C3=O)cc1,102% (inactive)
9,COc1ccc(-c2nc3cc(Cl)c(Cl)cc3n2CC(=O)N=Nc2c(O)[nH]c3ccc(Cl)cc23)cc1,46.1% (inactive)
10,CCOC(=O)c1c(NCC(=O)Nc2ccc(Br)cc2)sc2c1CCCC2,85.6% (inactive)
11,CN1C(=O)/C(=C/C=C/c2ccco2)SC1=S,88.8% (inactive)
12,COc1ccc(-c2nnc(SCc3ccc(O)c4ncccc34)o2)cc1,49.3% (inactive)
13,C#CCOc1ccc(/C=N/Nc2nc(-c3cc4cc(Br)cc(Br)c4oc3=O)cs2)cc1,103% (inactive)
14,CS(=O)c1nccc(-c2c(-c3ccc(F)c(OCCc4ccc(F)cc4)c3)nc3sccn23)n1 (stereo not drawn),65.4% (inactive)
15,O=C1[C@@H]2Cc3c([nH]c4ccccc34)[C@H](c3c(Cl)cccc3Cl)N2C(=O)CN1C1CCN(Cc2c(F)cccc2F)CC1,89.1% (inactive)
16,NNC(=O)c1sc2nc(-c3cnccn3)cc(-c3cccs3)c2c1N,74.4% (inactive)
17,Cn1cc(-c2nnc(N)nc2-c2cn(C)c3ccc(F)cc23)c2cc(F)ccc21,101% (inactive)
18,COc1ccccc1/C=C/C=N/NC1=NC2C(S1)N(C)C(=O)N2c1ccccc1 (stereo not drawn),38.1% (inactive)
19,C[C@H]1[C@H](C)CC[C@]2(COC(=O)c3cccnc3)CC[C@]3(C)C(=CC[C@@H]4[C@@]5(C)CCCNC(C)(C)[C@@H]5CC[C@]43C)[C@H]12,88.3% (inactive)
